Shiga toxin inh – Shiga toxin inhibition; inhibition, % at 38.7 µM; actives 9.2% (n = 290,000); Vero cells, Shiga toxin protein synthesis inhibition reporter; in the data active means inhibition mostly above about 28%, no sharp cut-off; inactive means mostly below about 43%; further: 0% is about no effect
Cycloheximide cs – counter-screen hit for Shiga toxin inhibitors, cycloheximide; cell reporter, cycloheximide protein synthesis inhibition counterscreen; max response, %; actives 12% (n = 300,000); AID 2314; in the data active means max response mostly above about 13%, no sharp cut-off; inactive means mostly below about 14%; further: read at 38.3 µM for the half of the compounds with a filed dose; 0% is about no effect
Pf growth 48h – P. falciparum growth inhibition at 48 hours (one generation); Potency, µM (series often up to 28.7 µM), without a hit: at the top dose activity change, negative = inhibition, hits mostly inhibitors; AID 504832; actives 5.9% (n = 310,000); P. falciparum luciferase growth in erythrocytes, 48 h; further: potency means the concentration at half of the fitted maximal effect; on the % scale 0 is the no-effect control and ±100 the full control effect
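Luciferase-expressing parasites in RBCs, 2% Hct / 0.1% parasitemia final; RPMI 1640 + 0.5% Albumax; 37 C, 5% CO2, one generation; luminescence read-out, lower signal = inhibition.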
HCMV antiviral – blocks human cytomegalovirus replication | HFF cells, HCMV-luciferase reporter, 72 h; active compounds read low | activity change, negative = inhibition, % at 57.5 µM | actives 4.5% (n = 410,000) | AID 1259415; in the data active means activity change below about -60%; inconclusive means no clear call, values can overlap the other calls; inactive means above about -39%; further: on the % scale 0 is the no-effect control and ±100 the full control effect
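Screen run at 2 compound doses on HFFs infected with reporter HCMV, MOI 1 PFU/cell. Luciferase activity from cell lysates at 72 h post infection gave inhibition relative to buffer-only and Salinomycin wells.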
Pf growth 96h – inhibits malaria parasite growth, 96 h | actives 6.9% (n = 320,000) | AID 504834 | Potency, µM (series often up to 28.7 µM), for inactives: top-dose activity change, negative = inhibition, usual class: inhibitors | P. falciparum luciferase reporter growth, 96 h; further: potency means the concentration at half of the fitted maximal effect; on the % scale 0 is the no-effect control and ±100 the full control effect
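Two-generation exposure (96 h) targets delayed-death phenotype. Reporter parasites carrying integrated firefly luciferase, in red cells at 2% hematocrit and 0.05% parasitemia final, kept at 37 C, 5% CO2; luminescence loss indicates inhibition.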
HCV inhibitor – inhibitors of hepatitis C virus infection; AID 651820; Potency, µM (series often up to 41.8 µM), for the others: top-dose activity change, negative = inhibition, most hits filed as inhibitors; Huh7.5.1 HCVcc-Cre infection, luciferase reporter, 44 h; actives 3.4% (n = 340,000); further: potency means the concentration at half of the fitted maximal effect; on the % scale 0 is the no-effect control and ±100 the full control effect
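Cells (1,000/well) were plated 4 h before compound, then infected with HCVcc-Cre virus (~0.5 moi). After 44 h further culture, infection was read as luciferase luminescence following a 15 min substrate incubation at room temperature.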
Numbers without * were called inactive; i = inactive; u = inconclusive; x = not tested or not shown. In the library only some 21% were active in any assay of this set; here they are far more common. Unless noted, the call rests on the fitted dose curve; in most records, active means well fitted inhibition curve with a large enough effect; inconclusive means small, poorly fitted or top-dose-only effect, or another doubt; inactive means no such curve, though single readings can be large or run the other way.

SMILES	Shiga toxin inh	Cycloheximide cs	Pf growth 48h	HCMV antiviral	Pf growth 96h	HCV inhibitor
CCOC(=O)C(=Cc1ccc(-c2ccsc2C(=O)OC)o1)C(=O)OCC	-6	-2	u	-9	-18%	u
C#CCN(C[C@H]1[C@H](OC(=O)Nc2cccs2)[C@H](OC(=O)Nc2cccs2)CN(C(=O)OC(C)C)N1C(=O)OC(C)C)S(=O)(=O)c1ccc(C)cc1	x	x	x	-79*	x	x
O=C(NC12CC3CC(CC(C3)C1)C2)c1ccccc1O	41	16	7.4µM*	-34	x	3%
Cc1nc2c(cc1NC(=O)c1ccccc1)nc(C)n2Cc1ccccc1	-8	1	-19%	-13	12µM*	5%
Cc1ccc(NC(=O)c2cc(-c3cccs3)nc3ccccc23)nc1	4	-1	u	-37	u	-26%
O=C(Nc1ccc(Oc2ccc(Cl)cc2)cc1)c1ncn[nH]1	-8	-2	9.3µM*	14	36%	-13%
N#CCSc1ccsc1C(=O)Nc1ccc(F)cc1	32	22*	40%	13	16%	u
COc1ccc(OCc2n(CC(=O)OC3CC(C)CCC3C(C)C)c3ccccc3[n+]2C)cc1 (configuration not stated)	-20	-8	1µM*	-103*	u	u
CCOC(=O)c1c(C)oc2nc(C)nc(NCc3cccc(Cl)c3)c12	x	x	x	2	x	x
O=C(C#Cc1ccccc1)Nc1ccccc1F	59	34*	-13%	-96*	9.3µM*	u
CCOc1ccc(S(=O)(=O)N2CCC(C(=O)NCc3ccccn3)CC2)cc1C	-6	-7	14%	-25	21%	-7%
COc1ccc(NC(=O)C2CCCN(S(=O)(=O)c3cccs3)C2)cc1 (configuration not stated)	x	x	x	-7	x	x
CN(c1ccc(C(=O)Nc2ccc3c(c2)OCO3)cc1)S(C)(=O)=O	62*	33*	66%	16	100%	u
CCOc1ccc(N2CC(NC(=O)C3CCCCC3)CC2=O)cc1 (configuration not stated)	x	x	x	-6	x	x
CCCC(C)c1nnc(NC(=O)COc2ccc3c(c2)OCO3)s1 (configuration not stated)	2	-4	5%	-34	u	3%
CC(C)NC(=O)Cn1cc(C(=O)c2ccccc2)c2ccccc21	-12	-2	20%	96	75%	-6%
COc1cc(F)ccc1-c1csc(C(O)c2ccccc2)n1 (configuration not stated)	x	x	x	38	x	x
O=C(CCNS(=O)(=O)c1ccc(OC(F)(F)F)cc1)NCCc1c[nH]c2ccccc12	x	x	u	0	10µM*	u
CC(C)=CCN1CCN(Cc2cccn2-c2ncccn2)CC1CCO (configuration not stated)	-8	-3	5%	-25	1%	-28%
CC(C)OC(=O)Cn1nnc(-c2ccccc2)n1	-5	12	x	25	u	8%
Cc1ccc(S(=O)(=O)N(C)C)cc1NC(=O)COC(=O)CSc1ccccc1	x	x	3%	-31	11%	1%
Cc1cc(SCC(=O)N/N=C/c2ccc(C(=O)O)cc2)nc2ccccc12	-8	-3	x	-23	0%	12%
Cn1ccnc1SCC(=O)Nc1ccc(Br)cc1C(F)(F)F	117*	22*	29%	x	u	17%
CN(CCOC(=O)c1ccc2c(c1)OCCO2)C(C)(C)C	23	17*	12%	11	57%	10%
Cc1cc(C(=O)N/N=C/c2ccco2)c2ccccc2n1	-6	-2	4%	-29	u	1%
SMILES	Shiga toxin inh	Cycloheximide cs	Pf growth 48h	HCMV antiviral	Pf growth 96h	HCV inhibitor
O=C(N/N=C\C=C\c1ccc2c(c1)OCO2)c1cccnc1	78*	18*	8%	6	u	-3%
O=C(CSCc1c(Cl)cccc1Cl)Nc1ccccc1-c1ccccc1	-8	-4	u	-66*	u	u
CCOc1ccc(S(=O)(=O)NCCC(=O)NCc2ccncc2)cc1	x	x	-2%	-14	8%	31%
COc1ccc(OC)c(/C=N/Nc2cc(C)nc(N3CCOCC3)n2)c1	-4	7	-7%	11	u	u
COc1ccc(Cl)cc1-c1ccc(C(=O)O)o1	i	4	x	x	x	x
O=C(c1ccc(F)c([N+](=O)[O-])c1)N1CC2CC(C1)c1cccc(=O)n1C2 (configuration not stated)	105*	44*	-14%	36	-6%	-12%
Cn1c(COc2cccc3cccnc23)nnc1SCC(=O)O	2	-4	48%	-1	10µM*	4%
Cc1ccc(NC(=O)c2ccc3[nH]c(=O)c(=O)[nH]c3c2)nc1	2	10	26%	-24	21%	2%
O=C(Nc1ccc(N2CCCCC2)cc1)c1cc([N+](=O)[O-])cc([N+](=O)[O-])c1	22	-1	26%	5	10%	-3%
CS(=O)(=O)Nc1nnc(SCC(=O)N(c2ccccc2)c2ccccc2)s1	-21	1	-17%	7	2.6µM*	4%
Cc1nn(-c2ccccc2)nc1C(=O)Nc1ccccc1C(=O)NCC1CC1	x	x	x	1	x	x
Cc1ccc(NC(=O)Nc2ccc3c(c2)nc(C)n3C)cc1	54*	33*	23%	67	u	u
CC(=O)CCc1c(C)nc2ccc(C)cc2c1Cl	36	16	5%	-80*	u	-12%
CC(=O)c1cccc(Nc2ncnc3ccc(Br)cc23)c1	7	8	5.9µM*	u	-12%	u
COc1cc(NC(=O)C2CCCN2C(=O)C2CCC(C)CC2)cc(OC)c1OC (configuration not stated)	9	4	u	-16	u	2%
